Source: ChEMBL document CHEMBL3988442, “University of Dundee, Small-Polar-MMV Screening Library” (2021)

target: AMP-activated protein kinase, AMPK (Homo sapiens) (UniProt P54646+O43741+P54619+Q9UGJ0+Q9Y478+Q13131+Q9UGI9); experiment: AMP-dependent Kinase enzyme assay. An in vitro enzyme assay that detects ADP turnover that is directly proportional to AMPK activity. This uses naive AMPK that is activated during the assay with MK-8722; assay type: functional; set-up: scale not given: direction of the effect not stated beside the values; conditions: 30 µM

SMILES	Percent Effect [%]
Cc1cc(C)c(CNc2cnn(CC(O)CN(C)C)c2)c(C)c1 (centres undefined)	-45.6
Cc1noc(C2CCCN(Cn3cc(Cl)cn3)C2)n1 (centres undefined)	10.4
COc1cc(COCC2CCN(Cc3ccccn3)CC2)cc(OC)c1	-0.77
CC(C)Cn1ncc(C(=O)NS(=O)(=O)C2CCCC2)c1C1CC1	5.57
Cc1nc(O)cc(CN2C[C@H](NC(=O)C3CCCC3)[C@@H](C3CC3)C2)n1	-1.66
O=C(CN1CC(c2ccccc2)CC1=O)N1CCC(c2ncc[nH]2)CC1 (centres undefined)	2.5
O=S(=O)(c1cccnc1)N1CCCCC1CCN1CCOCC1 (centres undefined)	16.1
Cc1nc(CN2CCN(S(=O)(=O)N3CCOCC3)CC2)oc1C	-4.75
Cc1ccc(-c2noc(C3CCN3C(=O)c3cc[nH]n3)n2)s1 (centres undefined)	16
CC(C)C(CCO)NC(=O)Nc1ccc(-c2csnn2)cc1 (centres undefined)	13.2
O=C(c1cccc2ccnn12)N1CCCC1Cn1cccn1 (centres undefined)	-1.71
CN1CCN(C2CCN(Cc3cn4ccccc4n3)CC2)C1=O	41.9
O=C(C1CCCOC1)N1CCN(CC(F)(F)F)c2ccccc21 (centres undefined)	6.14
Cc1ccc(S(=O)(=O)N(CC2CCOC2)C2CC2)cc1N(C)C (centres undefined)	-15
Cc1cc(C)n2c(CNCCNc3ccccc3)cnc2n1	-15.1
CNS(=O)(=O)CC(=O)N(C1CCCC1)C1CC1	-3.58
CCc1nnc(CN2CCc3ccc(S(N)(=O)=O)cc32)o1	5.08
c1c[nH]c(-c2cn(CCSc3cnn[nH]3)nn2)n1	-8.05
O=c1cc(N2CCCC2)cnn1Cc1noc(C2CCCO2)n1 (centres undefined)	-1.31
